An excerpt weighted towards active compounds, which were near 4.7% of everything screened.
TRHR agonist: agonists of human TRH receptor; TRHR cells, calcium flux fluo-8, FDSS agonist mode; 360,000 compounds, 0.18% hits; activation, % at 2 µM; also: 0% is about no effect
Target sequence (P34981 whole entry, looked up): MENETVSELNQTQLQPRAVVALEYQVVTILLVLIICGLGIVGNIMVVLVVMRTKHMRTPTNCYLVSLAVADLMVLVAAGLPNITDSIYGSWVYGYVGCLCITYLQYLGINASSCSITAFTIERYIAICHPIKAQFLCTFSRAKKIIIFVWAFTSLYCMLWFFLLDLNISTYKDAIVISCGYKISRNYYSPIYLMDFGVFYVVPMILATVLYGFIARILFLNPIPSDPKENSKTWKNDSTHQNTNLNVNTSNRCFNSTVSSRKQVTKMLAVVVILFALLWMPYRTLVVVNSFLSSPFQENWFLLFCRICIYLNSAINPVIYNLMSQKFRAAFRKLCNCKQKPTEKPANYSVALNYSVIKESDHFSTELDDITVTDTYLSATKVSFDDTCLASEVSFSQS
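TRHR-expressing cells, plated overnight in medium with 10% serum, were loaded with fluo-8 calcium dye at room temperature. After a 10 s baseline, library compound was pin-added and calcium release was recorded kinetically (ex 480/em 530) as agonist response.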
D1 ag: agonists of human D1 dopamine receptor; P21728; HEK293 T-REx D1 cells, calcium flux, agonist mode; activation, % at 2 µM; 360,000 compounds, 1% hits; also: 0% is about no effect
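Inducible HEK293 T-REx D1 cells, force-coupled to calcium signalling, were plated at 4000 cells/well with tetracycline and held overnight at 30 C. After no-wash calcium dye loading, compound-evoked calcium rise over 180 s flagged agonists.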
D1 antagonist: human D1 dopamine receptor antagonism. P21728. HEK293 TREx D1 cells, calcium flux, dopamine EC80; stronger effect = lower value. activity change, negative = inhibition, % at 10 µM. 360,000 compounds, 3.2% hits. AID 504652; in the data active = activity change below about -30%; also: % is scaled to controls: 0 for no effect and ±100 for the full control effect
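Using tetracycline-induced force-coupled D1 Hek293 cells and a calcium dye, signals were followed for 180 s after compound, then for 180 s after EC80 dopamine, to detect inhibitors.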
TRHR PAM: allosteric enhancers of human TRH receptor; enhancement, % at 2 µM; P34981; TRHR cells, fluo-8 calcium fluorescence, EC20 TRH enhancement; 360,000 compounds, 0.66% hits; in the data active = enhancement above about 30%; also: 0% is about no effect
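Enhancer read-out: after compound pinning and an initial kinetic agonist-mode read, an EC20 of TRH (10 nM final) was injected and fluo-8 calcium signal (Ex 480/Em 530) followed at 1 s/cycle for 100 cycles in TRHR-expressing cells.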
D1 PAM: potentiators of human D1 dopamine receptor; potentiation, % at 10 µM; P21728; 360,000 compounds, 0.036% hits; HEK293 TREx D1 cells, calcium flux, dopamine EC20 potentiation; in the data active = potentiation above about 30%; also: 0% is about no effect
Active calls of the source: *; . = no result shown. Rule as the data show it, unless noted: active = activation above about 30%; inactive = the rest.

SMILES	TRHR agonist	D1 ag	D1 antagonist	TRHR PAM	D1 PAM
CCOc1ccc(S(=O)(=O)N2CCC(N3CCN(Cc4ccc(F)cc4)C(=O)C3=O)CC2)cc1	-1	4	-4	0	-2
CCCc1cc(C(=O)N2CCCC(N3CCN(c4ccccc4C)CC3)C2)n(C)n1 (configuration not stated)	0	2	6	-5	-9
CCc1ccc(S(=O)(=O)Nc2ccc(Cl)cn2)cc1	-1	1	-92*	0	-5
CCn1nc(C)c(CNC(=O)c2cc(COc3ccccc3SC)on2)c1C	1	12	-49*	23	0
Cn1c(=O)c2cc(S(=O)(=O)N3CCOCC3)ccc2n(C)c1=O	-1	-1	-31*	14	5
COc1ccc(CNC(=O)C2CCC(CNS(=O)(=O)c3cccc4nsnc34)CC2)cc1 (configuration not stated)	0	3	-46*	0	-4
Cc1cccc(NC(=O)c2c(Br)sc3c2CCCC3)c1	0	0	-27	-9	-2
COc1ccccc1N1CCN(/N=C\c2ccccc2)CC1	0	6	5	3	-5
Cc1c(C(=O)O)sc2nc(-c3cccs3)cc(C(F)(F)F)c12	-1	2	-11	1	3
COc1ccc(S(=O)(=O)NC2CC2)cc1Cl	0	0	-5	7	-3
COC(=O)[C@@H]1C[C@H]2CC[C@H](O)C[C@H]2N1Cc1ccc(C(C)(C)C)cc1	0	2	-34*	6	-8
OCCOCCOc1ccccc1OCCOCCO	-1	2	-86*	13	-19
O=C(NCc1ccccc1Cl)c1ccc(CS(=O)(=O)c2ccccc2)o1	2	15	-14	-5	-2
CCNc1c(NS(=O)(=O)c2ccc(Br)s2)c(=O)oc2ccccc12	0	-3	-41*	2	-3
CCOc1ccc(N(C(C)C(=O)NN=C2CCCCCCC2)S(C)(=O)=O)cc1 (configuration not stated)	-1	0	-33*	6	-8
CCC(CC)C(=O)Nc1c2c(nn1-c1ccc(OC)cc1)CS(=O)(=O)C2	0	1	-5	3	3
CC1CN(C(=O)Nc2ccc(C(=O)NCc3cccc(F)c3)cc2)c2ccccc2S1 (configuration not stated)	0	0	-43*	4	4
CCCCc1ccc(NC(=O)OC)cc1	0	82*	-29	2	-8
COc1cccc(CNC(=O)c2ccc(NC(=O)CC3SC(N4CCCCC4)=NC3=O)cc2)c1 (configuration not stated)	1	3	16	1	-3
CCCN(Cc1nnc(-c2ccccc2Cl)o1)C(=O)c1cc2ccccc2o1	-1	12	-31*	-14	-4
CSc1nnc2ccc(-c3ccccn3)nn12	0	4	-12	3	-1
COc1ccc(CNC(=O)c2ccc(C(C)C)cc2)cc1	-1	3	-47*	-3	-4
COc1cccc(CNC(=O)c2cccc(NC(=O)CC3SC(N4CCCCC4)=NC3=O)c2)c1 (configuration not stated)	0	0	12	36*	-1
CC(=O)N1CCN(C(=O)c2cc(C)nc3ccccc23)CC1	0	2	11	-4	0
O=C(NCc1ccc2c(c1)OCO2)Nc1cccc(Cl)c1	0	14	-41*	-6	-10
SMILES	TRHR agonist	D1 ag	D1 antagonist	TRHR PAM	D1 PAM
COc1ccc(CNC(=O)CCc2nnc3n(C)c(=O)c4sccc4n23)cc1	-2	0	-9	12	0
Cc1cc(Cl)ccc1OC(C)c1nnc(N)s1 (configuration not stated)	0	3	-49*	-2	-2
O=C(COc1ccccc1F)Nc1ccccc1OCc1cc(=O)n2ccccc2n1	0	1	-30	-5	-1
COC(=O)c1ccc(NC(=O)c2c(NCc3cccc(F)c3)sc3c2CCCC3)cc1	0	0	-2	0	1
OC(c1cc(C(F)(F)F)nc2c(C(F)(F)F)cccc12)C1CCCCN1 (configuration not stated)	0	160*	-10	6	34*
Oc1c(C=Nc2cccc3cccnc23)sc2ccccc12	50*	158*	-24	9	0
Cc1ccc2c(c1)c(-c1csc(N)n1)c(C)n2C	0	1	4	-1	2
Clc1ccc(CNc2ncccn2)cc1	-1	2	7	-3	-2
O=C(Cc1csc(NC(=O)Nc2cccc(Cl)c2)n1)NCc1cccnc1	0	2	-2	-4	-8
NC(=O)c1c(NC(=O)c2ccccc2)sc2c1CCN(Cc1ccccc1)C2	53*	216*	-9	0	-10
OC(CNCc1ccccc1)Cn1ccc2ccccc21 (configuration not stated)	0	14	-12	2	-1
CC(=O)N=Cc1c(C)c(C#N)c(=O)n(C)c1O	-2	10	-57*	-4	-9
C/C(N)=C(/C#N)C(=O)COC(=O)c1ccccc1O	0	5	16	-2	-6
COc1ccc(CCNC(=O)c2c([S-])n(-c3ccc(C)cc3)c3cccc[n+]23)cc1	0	1	-35*	-12	-4
Cc1ccc(C(=O)CSC2=C(C#N)C(c3ccco3)CC(=O)N2)c(C)c1 (configuration not stated)	9	63*	-58*	-1	-6
CCCC(=O)N1CCN(c2nc3ccccc3s2)CC1	1	4	7	3	-5
O=C(NCc1ccccn1)NC12CC3CC(CC(C3)C1)C2	0	2	-82*	-1	-5
CCC(=O)c1cc(-c2nc3ccccc3n2C)n(C)c1	0	0	-12	4	-2
CN1CCN(C2=Cc3cc(Cl)ccc3Sc3cc(F)ccc32)CC1	0	0	-9	8	-4
CC(=O)Nc1ccc(NC(=O)CSc2ccc(-c3sc(C)nc3C)nn2)cc1	1	0	-5	24	0
Cc1ccc(C)c2[nH]c(=O)c(CN(Cc3cccs3)C(=S)NCc3ccco3)cc12	0	3	2	-6	-4
CCc1nc(-c2cc(S(=O)(=O)N3CCN(c4ccccc4F)CC3)ccc2OC)no1	0	7	5	-3	-5
O=C(NC(=O)N1CCN(c2cccc(Cl)c2)CC1)c1ccc(Cl)cc1	3	10	-37*	-2	-19
CC(C)CC(=O)Nc1nnc(SCC(=O)Nc2nccs2)s1	0	7	-35*	3	-1
CC1CCc2sc(C(=O)NC3CCN(Cc4ccccc4)CC3)cc2C1 (configuration not stated)	0	37*	-16	11	.

Screening data as filed in PubChem.
